AmpC nodet inh – AmpC beta-lactamase inhibition, detergent-free assay. P00811. AmpC nitrocefin hydrolysis, absorbance 480 nm, no detergent. Potency, µM (titrated, usually from 28.7 µM), inactives show at the highest dose activity change, negative = inhibition. 71,000 tested, 1.8% active. AID 585; note: % of control where 0% means no effect
Target sequence (P00811 whole entry, looked up): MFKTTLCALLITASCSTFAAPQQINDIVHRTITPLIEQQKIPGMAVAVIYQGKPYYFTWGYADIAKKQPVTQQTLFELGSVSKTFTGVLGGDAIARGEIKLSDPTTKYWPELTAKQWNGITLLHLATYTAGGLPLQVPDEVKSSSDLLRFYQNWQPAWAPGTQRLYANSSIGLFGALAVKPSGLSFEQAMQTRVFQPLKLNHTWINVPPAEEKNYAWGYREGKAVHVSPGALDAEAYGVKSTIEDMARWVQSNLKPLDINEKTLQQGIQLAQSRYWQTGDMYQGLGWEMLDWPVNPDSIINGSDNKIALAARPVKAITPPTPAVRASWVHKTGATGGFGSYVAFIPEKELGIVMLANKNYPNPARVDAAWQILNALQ
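AmpC, 20 mM phosphate pH 7.0; 15 min cpd preinc, RT; start with nitrocefin (800 uM stock); A480 kinetic read, 20 s intervals, 4 min. No-enzyme wells = negative control.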
LT uptake inh – anthrax lethal toxin internalization inhibition. Cells, anthrax lethal toxin internalization, FRET ratio (460/530). Potency, µM (titrated, usually from 40 µM), inactives show at the top dose activity change, negative = inhibition, actives largely listed as inhibitors. 70,000 tested, 0.67% active. AID 912; note: % is set by controls: 0 for no effect and ±100 for the full control effect; nearly all actives have a fitted effect of over 50% in size
Prx2 Sm inh – inhibitors of Schistosoma mansoni peroxiredoxin 2. 65,000 tested, 0.07% active. Potency, µM. S. mansoni Prx2 activity coupled to TGR/GSH (TGR is thioredoxin glutathione reductase), NADPH fluorescence loss, qHTS
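Enzyme mix: 100 uM NADPH, 25 nM TGR, 700 uM GSH, 50 nM Prx2 in 100 mM phosphate pH 7.4, 10 mM EDTA, 0.01% Tween-20. 15 min RT with compound; NADPH/GSH added, H2O2 starts reaction; NADPH fluorescence read 8 min.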
AmpC det inh – blocks E. coli AmpC beta-lactamase in presence of detergent. P00811. purified AmpC, nitrocefin hydrolysis with detergent. Potency, µM (series often up to 28.7 µM), inactives show at the top dose activity change, negative = inhibition. 71,000 tested, 0.09% active. AID 584; active = well fitted curve in the direction sought with a large enough effect; inconclusive = small, poorly fitted or top-dose-only effect; note: % is set by controls: 0 for no effect and ±100 for the full control effect
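E. coli AmpC (5.3 nM) in 20 mM phosphate pH 7.0 with 0.01% Triton X-100, preincubated 15 min RT with compound; nitrocefin (2 uL of 800 uM stock) hydrolysis followed by 480 nm absorbance every 20 s over 4 min.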
Active calls of the source: *; u = inconclusive; x = not tested or not shown; ! = not confirmed by another sample; [ ] = remark or other dose. The list is not random: actives were taken first. Their share in the collection is about 2.4%. Unless noted, calls come from the whole dose curve. Potency is the fitted concentration of half-maximal effect.

SMILES	AmpC nodet inh	LT uptake inh	Prx2 Sm inh	AmpC det inh
Cc1cc(N2CCN(S(=O)(=O)c3ccc(Cl)cc3)CC2)c2ccccc2n1	122.6%	10µM*	x	-4.2%
CN[C@H]1[C@H](C)O[C@@H](O[C@@H]2C/C=C(/C)C/C(C)=C\C=C/CC[C@@H](C)CNC(=O)/C=C\C=C/[C@H]2C)C[C@@H]1O	16.9%[5.75 µM]	u	>57	-1.7%[5.75 µM]
CCOC(=O)CCc1c(C)nc2c(c(C)nn2C(C)(C)C)c1C	3.98µM*[single pt active]	u	>57	12.7%
COc1ccccc1-c1cc(Nc2ccn[nH]2)ncn1	14.0%	-2.2%	>57	8.3%
O=C(C1CC(c2ccc(F)cc2)=NO1)N1CCN(c2ccccc2)CC1 (stereo not given)	3.98µM*[single pt active]	-15.5%	>57	12.5%
Cc1ccc(S(=O)(=O)C2(C(=O)Nc3cccnc3)CC2)cc1	3.98µM*[single pt active]	-8.5%	>57	13.8%
COc1cc(OC)cc(OCC(O)Cn2ccnc2C)c1 (stereo not given)	17.6%	-9.5%	>57	10.2%
Clc1ccc(-n2nnnc2SCc2c(-c3ccccc3)nc3sccn23)cc1	12.6µM*	-9.8%	>57	-1.7%
Cc1oc(-c2cccc(Cl)c2)nc1CN1CCC(C(=O)NCc2ccco2)CC1	77.4%	u	>57	-2.4%
O=c1cnc2cnc(N3CCNCC3)nc2n1CCc1ccccc1	-16.4%	15.4%	>11.4	-0.5%
CCOC(=O)N1CCC(NC(=O)Cn2nc(Cc3ccncc3)c3ccccc3c2=O)CC1	3.98µM*[single pt active]	-10.3%	>57	13.8%
CCc1ccc(N2CC34C=CC(O3)C(C(=O)OC(C)C)C4C2=O)cc1 (stereo not given)	3.16µM*[single pt active]	17.5%	>57	6.4%
CC(C)(C)NC(=O)c1ccc(NC(=O)C2COc3ccccc3O2)cc1 (stereo not given)	7.7%	14.1%	>57	-1.6%
CCCC[C@@H]1C[C@H]1[C@@H](NP(=O)(c1ccccc1)c1ccccc1)c1ccccc1OC	7.7%	12.6µM*	x	14.6%
COc1ccc(C(=O)Nc2ccc(Cl)cc2C(=O)NCc2ccco2)cc1OC	62.2%	7.94µM*	x	6.1%
N#CCSc1nc2scc(-c3cccs3)c2c(=O)n1CCc1ccccc1	7.94µM*	-27.3%	>57	0.5%
CCOc1ccc(NC(=O)c2nnn(CC(=O)Nc3ccccc3OC)c2N)cc1	11.8%	-2.3%	>57	4.9%
N[C@H](C(=O)O)[C@H](N)C(=O)O	0.8%[5.75 µM]	2.8%[8 µM]	>57	10.2%[5.75 µM]
Cc1cccc(-n2c(Cc3cc(=O)[nH]c(=O)[nH]3)nnc2SCC(=O)NCC2CCCO2)c1 (stereo not given)	3.98µM*[single pt active]	1.7%	>57	13.6%
Cn1nc(CC(=O)NC2CCCCCC2)c2ccccc2c1=O	3.16µM*[single pt active]	u	>57	11.4%
Oc1ccc(Cl)cc1Cc1ccccc1	-19.2%	u	x	4.0%
CCCN(c1ccc(C(C)C)cc1)S(=O)(=O)c1c(C)noc1C	15.3%	-20.3%	>57	-4.4%
Cc1oc(-c2ccc(Cl)cc2)nc1CN1CCC(C(=O)NCCCN2CCCC2=O)CC1	93.1%	-4.7%	>57	12.0%
CCOc1ccc(OCC)c(S(=O)(=O)NCc2ccc3c(c2)OCO3)c1	3.98µM*[single pt active]	-10.8%	>57	14.4%
Cn1c(=O)oc2cc(S(=O)(=O)N3CCC(C(=O)NCC4COc5ccccc5O4)CC3)ccc21 (stereo not given)	3.98µM*[single pt active]	-11.7%	>57	12.3%
SMILES	AmpC nodet inh	LT uptake inh	Prx2 Sm inh	AmpC det inh
Cc1cc(NC(=O)C2CCCN(S(=O)(=O)c3c(C)noc3C)C2)n[nH]1 (stereo not given)	3.98µM*[single pt active]	u	>57	11.2%
O=C(CN1CCCCC1)Nc1ccc(S(=O)(=O)N2CCCCCC2)cc1	0.8%	-4.0%	>57	-6.9%
CCOC(=O)C1=C(CS(=O)(=O)c2ccc(F)c(C)c2)NC(=O)NC1c1ccc(O)c(O)c1 (stereo not given)	3.98µM*[single pt active]	-7.6%	>57	10.2%
CC1CCCN(S(=O)(=O)c2ccc(NC(=O)Cn3nnc(-c4ccccc4F)n3)cc2)C1 (stereo not given)	15.8µM*	-25.9%	>57	15.1%
CN(C)c1ccc(-c2cncnc2NCc2ccccc2)cc1	37.6%	-11.2%	>57	5.0%
CCCCNC(=O)Cn1c(=O)n(C)c2ccccc21	3.98µM*[single pt active]	-11.6%	>57	9.3%
N#CC1=C(N)SC(N)=C(C#N)C1c1cccc(Oc2ccccc2)c1	7.94µM*	u	x	3.9%
C=CCn1c(=O)n(CCOC)c(=O)c2sc3ccccc3c21	3.98µM*[single pt active]	-10.4%	>57	11.8%
COc1ccc(C[C@@H]2NC[C@H](O)[C@H]2OC(C)=O)cc1	8.6%	u	>11.4	3.7%
Cn1c(=O)oc2cc(S(=O)(=O)N3CCCC(C(=O)NCCN4CCOCC4)C3)ccc21 (stereo not given)	3.98µM*[single pt active]	2.3%	>57	11.0%
N#CC1=C2SCN(c3ccccc3)CN2C(=O)CC1c1ccccc1Cl (stereo not given)	2.51µM*	u	>57	8.9%
CN(C)/N=N/c1nc[nH]c1C(N)=O	-14.5%	4.2%	x	23.5%
Cc1ccc(C(C)(C)C)cc1	-8.3%	-8.5%	x	5.6%
O=c1cc(-c2ccccc2)oc2cc(O[C@H]3O[C@H](CO)[C@@H](O)[C@H](O)[C@@H]3O)c(O)c(O)c12	-3.4%	u	>57	-1.0%
CCOc1ccc(C2CC(c3cccc(OC)c3)Nc3nc(N)nn32)cc1 (stereo not given)	80.2%	-4.6%	>57	10.2%
O=C(Cn1ncc2c(=O)oc3ccccc3c21)N1CCC(N2CCCCC2)CC1	3.16µM*[single pt active]	-13.3%	>57	9.8%
Cn1c(=O)c2nc(-c3ccc(Cl)cc3Cl)oc2c2ccccc21	2.51µM*	-19.1%	>57	13.0%
C[N+]1(CCC[N+]2(C)C[C@H]3[C@H](C2)[C@H]2C=C[C@@H]3CC2)CCOCC1 (stereo not given in full)	3.9%[5.75 µM]	2.1%[8 µM]	>11.4	-3.1%[5.75 µM]
CC(=O)Nc1cccc(NC(=O)CSc2ncc(-c3ccc(Cl)cc3)n2Cc2ccco2)c1	64.4%	12.6µM*	>57	-5.1%
N=C1Sc2ccccc2C2=NCCCN12	-13.3%	0.0251µM*	>57	-1.1%
O=C(c1csnn1)N1CCC2(CCCN(c3cccc(-c4ccccc4)c3)C2)CC1	58.7%	-18.1%	>57	-1.0%
OCl	-5.5%	-2.3%	x	22.4%
O=C(NCCN1CCC(Cc2ccccc2)CC1)C1CCCN(S(=O)(=O)c2cnc[nH]2)C1 (stereo not given)	3.98µM*[single pt active]	-3.3%	>57	11.5%
